Screening data (PubChem BioAssay)
Compounds with a hit are over-represented: about 5.9% of the library has one in this group of screens.
GLP-1R inv ag: inverse agonists of human GLP-1 receptor | HEK293 GLP-1R CRE-luciferase, luminescence, 24 h; GLP-1R form is constitutively active | Potency, µM (series often up to 38.3 µM), for the others: at the top dose activity change, negative = inhibition, most hits filed as inhibitors | P43220 | 410,000 tested, 1.6% active; note: % is set by controls: 0 for no effect and ±100 for the full control effect; nearly all actives have a fitted effect of over 55% in size
Target sequence (P43220 whole entry, looked up): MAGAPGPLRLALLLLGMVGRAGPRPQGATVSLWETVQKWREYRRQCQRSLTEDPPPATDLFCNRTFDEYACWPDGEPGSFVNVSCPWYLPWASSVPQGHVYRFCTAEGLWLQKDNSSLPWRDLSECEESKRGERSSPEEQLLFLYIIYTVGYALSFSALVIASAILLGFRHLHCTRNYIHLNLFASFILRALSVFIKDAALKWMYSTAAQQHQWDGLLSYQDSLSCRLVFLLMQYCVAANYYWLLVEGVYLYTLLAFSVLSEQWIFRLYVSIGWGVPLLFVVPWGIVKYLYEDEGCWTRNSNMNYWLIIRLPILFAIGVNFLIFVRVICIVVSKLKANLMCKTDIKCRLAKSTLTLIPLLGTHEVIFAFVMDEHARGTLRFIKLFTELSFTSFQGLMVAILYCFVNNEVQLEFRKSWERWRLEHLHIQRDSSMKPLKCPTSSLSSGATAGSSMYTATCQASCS
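HEK293 cells stably co-expressing a cAMP-responsive luciferase reporter and constitutively active GLP-1R were seeded, incubated 12 h, then exposed to compounds for 24 h at 37 C. Luminescence was read 12 min after detection reagent; inverse agonists lower signal.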
HEK293 tox: cytotoxicity in counter-screen for GLP-1R inverse agonists; HEK293 cAMP-luciferase reporter cells, luminescence, 24 h; 410,000 tested, 0.13% active; Potency, µM (highest dose often 38.3 µM), for the others: at the top dose activity change, negative = inhibition, usual class: inhibitors;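 note: loss of luciferase light is scored as toxicity; % is set by controls: 0 for no effect and ±100 for the full control effect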
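MLSMR compounds, 24 hr on cells at 37 deg C/5% CO2; luminescence after luciferase reagent (12 min RT). Inhibition counted as the undesired cytotoxic outcome.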
GLP-1R agonist: activates the human GLP-1 receptor | P43220 | HEK293 GLP-1R CRE-luciferase, luminescence, 4-6 h; cells express a hypersensitive GLP-1R form | Potency, µM (titrated, usually from 45.6 µM), for inactives: top-dose activation, hits mostly activators | 380,000 tested, 0.007% active | AID 624172; note: % of control where 0% means no effect
RORg inh: blocks mouse ROR gamma transcriptional activity; P51450; 310,000 tested, 5.4% active; Potency, µM (top dose mostly 53.6 µM), for the others: top-dose activity change, negative = inhibition, usual class: inhibitors; Drosophila S2 Gal4-RORgamma UAS-luciferase reporter, 20 h; note: % is set by controls: 0 for no effect and ±100 for the full control effect; nearly all actives have a fitted effect of over 60% in size
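A Gal4/UAS one-hybrid system in insect cells: metallothionein-promoter Gal4–ROR gamma fusion plus Photinus luciferase reporter. Copper sulfate 700 uM final, 20 hr ambient incubation, luminescent detection after 10 min with reagent.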
VP16 counter: inhibits Gal4-VP16 luciferase reporter, ROR gamma counter-screen. 310,000 tested, 3.5% active. Potency, µM (series often up to 53.6 µM), for the others: at the top dose activity, negative = inhibition, actives largely listed as inhibitors. Drosophila S2 Gal4-VP16 UAS-luciferase, luminescence, 20 h;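 note: Gal4-VP16 expression switched on by copper sulfate through the metallothionein promoter; % is set by controls: 0 for no effect and ±100 for the full control effect; nearly all actives have a fitted effect of over 50% in size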
* = called active by the depositor; ? = inconclusive; . = no result given; [ ] = another dose, or the depositor's remark. Calls come from the whole dose curve; as a rule, active = well fitted curve in the direction sought with a large enough effect; inconclusive = small, poorly fitted or top-dose-only effect, or another doubt; inactive = no such curve, though single readings can be large; an effect the other way counts as inactive or inconclusive. Potency is the fitted concentration of half-maximal effect.

SMILES | GLP-1R inv ag | HEK293 tox | GLP-1R agonist | RORg inh | VP16 counter
C/C(=N\NC(=O)c1c[nH]c2ccccc12)c1ccccn1 | ? | 7% | 3% | 3.5µM* | ?
O=C(NC1CCCCC1)N(Cc1ccc(F)cc1)Cc1nc2ccccc2c(=O)[nH]1 | 5% | 20% | 2% | -20% | -5%
COc1ccccc1N(CC(=O)NC1CCCC1)C(=O)c1oc(C(C)(C)C)cc1C | ? | -10% | 22% | 13µM* | -2%
Cn1c(=O)c(-c2cc(F)cc(F)c2)nc2cnc(Oc3ccccc3)nc21 | . | . | . | 27% | 0%
CCN(CC)CCn1c(-c2ccccc2)nc2c(NC3CCCCC3)nc(C)nc21 | . | . | . | -37% | -12%
O=C(CC(CC(=O)c1ccccc1)C(=O)O)c1ccccc1 | -2% | 21% | 9% | 0% | 6%
COc1cc(OC)c(/C=N/n2c(C3CCCCC3)n[nH]c2=S)c(OC)c1 | 18% | -4% | 7% | -35% | -2%
CCCc1nc2ccccc2c(C(=O)OCC(=O)N2CCc3ccccc32)c1CC | 2.8µM* | 4% | -4% | 28% | -12%
CN1CCN(c2ccc(Cl)cc2NC(=O)c2ccc(=O)n(C)n2)CC1 | 10µM* | 3% | -3% | 4% | -13%
COc1ccc(C(=O)C(CN2CCCC2)c2ccccc2)cc1 (centres undefined) | 5.6µM* | ? | -17% | ? | ?
O=C(NCc1ccco1)C(c1cccs1)N(C(=O)C1COc2ccccc2O1)c1cccc(O)c1 (centres undefined) | 11µM* | -18% | -21% | -25% | -8%
CCOC(=O)c1c(NC(=O)CN2CCN(C)CC2)sc(C(=O)Nc2ccccc2)c1C | 13µM* | -13% | 17% | -29% | -14%
COC(=O)CN1C(=O)CSc2ccc(S(=O)(=O)Nc3ccc(C(C)=O)cc3)cc21 | 8% | 32% | . | . | .
COCCCNC(=O)c1cc2n(n1)CCCN(Cc1ccc(C)cc1)C2=O | 21% | -12% | . | . | .
COC(=O)[C@@]1(Cc2ccc(OC)cc2)[C@H]2c3cc(C(=O)N(C)C)n(Cc4ccc(C)c(F)c4F)c3C[C@H]2CN1C(=O)c1ccccc1 | . | . | . | 25% | -12%
O=c1c(-c2cc(F)cc(F)c2)nc2cncnc2n1Cc1ccccc1 | . | . | . | 23% | 5%
O=[N+]([O-])c1ccc2c(c1)C(N1CCOCC1)/C(=C/COc1ccc3ccccc3c1Br)O2 (centres undefined) | 2.8µM* | 0% | -4% | -1% | -6%
C=CCN(CC=C)C(=S)NC(=O)c1ccc(C)c(Br)c1 | 3.2µM* | ? | -3% | 0.28µM* | 0.13µM*
COc1ccccc1CN(C)CC(=O)NC(=O)NC1CCCCC1 | 4.5µM* | 6% | 14% | . | .
O=c1c(O)c(-c2ccc3c(c2)OCO3)oc2ccccc12 | ? | 65% | -10% | 6.3µM* | 11µM*
COc1ccccc1/C=C/C(=O)NC(=S)Nc1ccccn1 | 30% | 1% | -1% | 4.5µM* | 5.6µM*
C=CCn1c(CCSCc2ccccc2)n[nH]c1=S | -26% | -11% | 9% | 4µM* | ?
Cc1cccc(NC(=O)c2ccc([N+](=O)[O-])o2)n1 | 97% | -4% | 3% | 11µM* | ?
CC(C)c1ccc(/C=C/C(=O)NC(=S)Nc2ccc(CN3CCOCC3)cc2)cc1 | ? | 10µM* | -1% | 2.8µM* | 5µM*
CCC[C@]1(CCc2ccccc2)CC(O)=C([C@H](CC)c2cccc(NS(=O)(=O)c3ccc(C(F)(F)F)cn3)c2)C(=O)O1 | . | . | -1% | . | .
SMILES | GLP-1R inv ag | HEK293 tox | GLP-1R agonist | RORg inh | VP16 counter
Cc1c(C#N)c(NC(=O)CCl)n(Cc2cccs2)c1C | 5.6µM* | ? | -1% | -13% | ?
Cc1ccc(-n2nc3c(=O)n(CCCC(=O)NCc4cccc(Cl)c4)nc(C)c3c2C)cc1 | 11µM* | 5% | 9% | 17% | -9%
COc1ccc(Nc2ncnc3onc(C)c23)c(OC)c1 | 9% | -2% | 5% | . | .
COC(=O)Cc1ccc(NC(=S)Nc2cccc(C)n2)cc1 | ? | ? | 15% | 4.5µM* | ?
CCOC(=O)/C(=N\Nc1ccccc1Cl)N1CC(C)OC(C)C1 (centres undefined) | 5µM* | -20% | 21% | -3% | 4%
O=C(NC(=S)Nc1ccc(Br)c(Cl)c1)C1CC1 | ? | -25% | 0% | 4.5µM* | 7.9µM*
COc1ccc(C(=O)Nc2ccccc2N2CCOCC2)cc1S(=O)(=O)N1CCOCC1 | 7% | 23% | 5% | . | .
CC1CCCN(C(=O)c2ccc3c(=O)n(Cc4ccc5c(c4)OCO5)c(=S)[nH]c3c2)C1 (centres undefined) | 1% | 3% | -14% | 7.9µM* | ?
COc1c(Cl)cc(C(=O)Nc2ccccc2-c2ccccc2)cc1Cl | 10µM* | 8% | -12% | -1% | -7%
Cc1nc(N2CCOCC2)c2nc(-c3ccccc3)n(CCN3CCOCC3)c2n1 | . | . | . | -9% | 5%
CCn1c(COc2ccc(OC)cc2)nnc1SCc1nc2ccccc2c(=O)[nH]1 | . | . | . | 13% | -8%
O=C=Nc1ccc(Cl)c(Cl)c1 | . | . | . | ? | -23%
CC1=C(C)C(=O)C(C(CCCCCC(=O)O)c2ccccc2)=C(C)C1=O (centres undefined) | . | . | 4% | -3% | -1%
C/C(=N\NC(=O)c1cccc(Br)c1)c1ccc(Br)cc1 | 5% | 29% | 0% | ? | ?
COc1ccc(-c2nc3ccccc3o2)cc1NC(=O)CSc1ccc(Cl)cc1 | 18% | -16% | 1% | 1.4µM* | -26%
CC(=O)N1CCc2cc(S(=O)(=O)NC(CC(C)C)C(=O)Nc3ccc(C(C)C)cc3)ccc21 (centres undefined) | 8% | -14% | . | . | .
Cc1ccc(N2CC(NC(=O)CCCc3ccccc3)CC2=O)cc1 (centres undefined) | 5% | -1% | . | . | .
CCC(C)c1ccc(NC(=S)NCc2ccccc2OC)cc1 (centres undefined) | ? | ? | 17% | 2.2µM* | 8.9µM*
CC(=O)Nc1ccc(NC(=O)C2CCN(c3c(NC(C)=O)c(C)nn3-c3ccccc3)CC2)cc1 | 23% | -4% | . | . | .
CCN(CC)S(=O)(=O)c1cccc(C(=O)/C=C2/N(C)c3ccccc3C2(C)C)c1 | ? | 75% | 14% | 1%[10 µM] | ?
Cc1onc(-c2ccccc2Cl)c1C(=O)N1CCN(c2cccc(Cl)c2)CC1 | 1µM* | -13% | 3% | 1% | -1%
O=C(NC1CC(=O)N(c2ccc(Cl)cc2)C1)c1cc2ccccc2o1 (centres undefined) | 5% | 16% | . | . | .
